Reference: PubChem BioAssay (Tox21)
Unmarked numbers belong to inactive results. Results filed as inconclusive are left out. Entries that show only a call come without a potency. Activity calls are given as the source filed them. Unless noted, calls come from the whole dose curve; as a rule, active = well fitted curve in the direction sought with a large enough effect in the repeat runs; inconclusive = weak or mixed curves; inactive = no such curve, though single readings can be large; an effect the other way counts as inactive or inconclusive.

How the values were obtained:
[1] = qHTS assay to identify small molecule agonists of the TGF-beta/Smad signaling pathway (AID 1346859; active = well fitted activation curve with a large enough effect in the signal ratio in the repeat runs, not every such curve was filed as active; the % refers to the signal ratio; note: series mostly up to about 77 µM)
Summary of the method: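 Beta-lactamase reporter activity downstream of Smad binding elements was measured in stably transfected HEK 293T cells; compounds were incubated for 5 hr, substrate for 2 hr at room temperature.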

[2] = biological target: Thyrotropin-releasing hormone receptor (Homo sapiens) (UniProt P34981); experiment: qHTS assay to identify small molecule antagonists of the thyrotropin-releasing hormone receptor (TRHR) signaling pathway (AID 1346877; active = well fitted inhibition curve with a large enough effect in the repeat runs, not every such curve was filed as active; note: series mostly up to about 51 µM)
Summary of the method: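 In this cell-based calcium flux format, HEK293 cells expressing TRHR received test compound for 5 min before the agonist TRH (1 nM final). Dye loading lasted 2 h at 37 °C.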

[3] = biological target: Thyrotropin-releasing hormone receptor (Homo sapiens) (UniProt P34981); experiment: qHTS assay to identify small molecule agonists of the thyrotropin-releasing hormone receptor (TRHR) signaling pathway (AID 1346891; calls by dose curve; note: series mostly up to about 58 µM)
Summary of the method: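 Overnight-plated (18 h, 37 °C, 5% CO2) TRHR-Hek293 cells; 2 h calcium dye at 37 °C; compound in DMSO; 3-min kinetic fluorescence read.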

[4] = Human pregnane X receptor (PXR) small molecule agonists, qHTS cell viability counter screen (AID 1346977); note: nearly all actives have a fitted effect of over 50% in size
Summary of the method: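 After a 5hr pre-incubation, PXR-Luc HepG2 cells received compounds plus positive control in DMSO and were kept 24hr at 37C. Cell viability was quantified by fluorescence from CellTiter-Fluor added for the final hour.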

[5] = Caspase-3/7 induction in HepG2 cells by small molecules, qHTS assay (AID 1346978); note: nearly all actives have a fitted effect of over 15% in size
Summary of the method: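 Wild-type HepG2 cells (2,000/well) were settled 5 h at 37 C, 5% CO2, then exposed to compounds in DMSO for 17 h. Caspase-3/7 activity was read by luminescence 30 min after adding Caspase-Glo 3/7 reagent at room temperature.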

[6] = Caspase-3/7 induction in CHO-K1 cells by small molecules, qHTS cell viability counter screen (AID 1346979); note: nearly all actives have a fitted effect of over 35% in size
Summary of the method: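 Multiplexed with Caspase-Glo 3/7 in CHO-K1 cells, this counter screen added CellTiter-Fluor after 16hr of compound exposure and recorded fluorescence 1hr later.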

[7] = Caspase-3/7 induction in CHO-K1 cells by small molecules, qHTS assay (AID 1346980); note: nearly all actives have a fitted effect of over 15% in size
Summary of the method: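 Wild-type cells were seeded at 1,500 per well and settled 5 hr at 37 C, 5% CO2, then exposed to DMSO-dissolved compounds for 17 hr. Caspase-Glo 3/7 reagent was added, and luminescence was read after 30min at room temperature.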

[8] = Caspase-3/7 induction in HepG2 cells by small molecules, qHTS cell viability counter screen (AID 1346981); note: series mostly up to about 92 µM; nearly all actives have a fitted effect of over 30% in size
Summary of the method: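 Counter screen for cytotoxicity: HepG2 exposed 16 hr to compounds, then CellTiter-Fluor viability signal (fluorescence, 1 hr reagent incubation).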

[9] = biological target: Nuclear receptor subfamily 1 group I member 2 (Homo sapiens) (UniProt O75469); experiment: Human pregnane X receptor (PXR) small molecule agonists, qHTS assay (AID 1346982); note: nearly all actives have a fitted effect of over 35% in size; note: potency is the fitted concentration of half-maximal effect
Summary of the method: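 Luminescence (ONE-Glo, 30 min RT) after 24 hr compound exposure of PXR-Luc HepG2 cells; cells rested 5 hr post-plating in 5% charcoal-stripped FBS medium.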

Chain of Thyrotropin-releasing hormone receptor (Homo sapiens) (P34981 whole entry, looked up): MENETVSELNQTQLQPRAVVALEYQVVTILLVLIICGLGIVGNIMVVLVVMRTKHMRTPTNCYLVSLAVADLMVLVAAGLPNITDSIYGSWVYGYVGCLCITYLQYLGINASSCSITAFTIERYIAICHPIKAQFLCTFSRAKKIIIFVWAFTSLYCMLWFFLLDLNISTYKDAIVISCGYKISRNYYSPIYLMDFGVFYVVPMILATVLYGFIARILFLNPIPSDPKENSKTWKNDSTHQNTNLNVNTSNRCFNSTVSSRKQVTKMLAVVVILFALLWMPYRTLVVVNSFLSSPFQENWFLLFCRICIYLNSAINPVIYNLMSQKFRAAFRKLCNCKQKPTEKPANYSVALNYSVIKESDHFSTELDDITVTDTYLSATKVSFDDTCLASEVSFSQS
Chain of Nuclear receptor subfamily 1 group I member 2 (Homo sapiens) (O75469 whole entry, looked up): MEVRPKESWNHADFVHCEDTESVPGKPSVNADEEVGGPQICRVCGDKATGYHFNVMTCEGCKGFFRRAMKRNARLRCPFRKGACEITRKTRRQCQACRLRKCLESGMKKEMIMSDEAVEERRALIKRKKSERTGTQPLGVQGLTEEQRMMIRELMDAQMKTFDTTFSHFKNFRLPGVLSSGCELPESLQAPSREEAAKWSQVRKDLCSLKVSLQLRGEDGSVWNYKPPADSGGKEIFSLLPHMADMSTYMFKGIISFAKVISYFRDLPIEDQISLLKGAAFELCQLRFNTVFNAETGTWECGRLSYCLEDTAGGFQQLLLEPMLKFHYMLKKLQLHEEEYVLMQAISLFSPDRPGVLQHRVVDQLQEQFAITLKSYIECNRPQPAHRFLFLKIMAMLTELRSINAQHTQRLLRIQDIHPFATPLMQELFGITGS

CCO[Si](CC(C)C)(OCC)OCC
outcome [1]: inactive
outcome [2]: inactive
Potency [3]: inactive
outcome [4]: inactive
outcome [5]: inactive
Potency [6]: inactive
outcome [7]: inactive
outcome [8]: inactive

CCCCOCCCC
outcome [1]: inactive
outcome [2]: inactive
Potency [3]: inactive
outcome [4]: inactive
outcome [5]: inactive
Potency [6]: inactive
outcome [7]: inactive
outcome [8]: inactive
Potency [9]: inactive

CC(C)(O)CCCC1=CCC(C=O)CC1 (configuration not stated)
outcome [1]: inactive
outcome [2]: inactive
Potency [3]: inactive
outcome [4]: inactive
outcome [5]: inactive
Potency [6]: inactive
outcome [7]: inactive
outcome [8]: inactive

C=COCCCCO
outcome [1]: inactive
outcome [2]: inactive
Potency [3]: inactive
outcome [4]: inactive
outcome [5]: inactive
Potency [6]: inactive
outcome [7]: inactive
outcome [8]: inactive

CC(C)C(=O)Nc1cccc(C2CN3CCSC3=N2)c1 (configuration not stated)
outcome [1]: inactive
outcome [2]: inactive
Potency [3]: inactive
outcome [4]: inactive
outcome [5]: inactive
Potency [6]: inactive
outcome [7]: inactive
outcome [8]: inactive
Potency [9]: inactive

CC(O)C(CO)C(C)O (configuration not stated)
outcome [1]: inactive
outcome [2]: inactive
Potency [3]: inactive
outcome [4]: inactive
outcome [5]: inactive
Potency [6]: inactive
outcome [7]: inactive
outcome [8]: inactive
Potency [9]: inactive

CC(C)(C)c1ccc(N)cc1
outcome [1]: inactive
outcome [2]: inactive
Potency [3]: inactive
outcome [4]: inactive
outcome [5]: inactive
Potency [6]: inactive
outcome [7]: inactive
outcome [8]: inactive
Potency [9]: 68.6 µM (active)

CCC(=O)OCCOc1ccccc1
outcome [1]: inactive
outcome [2]: inactive
Potency [3]: inactive
outcome [4]: inactive
outcome [5]: inactive
Potency [6]: inactive
outcome [7]: inactive
outcome [8]: inactive

O=Cc1ccc(C(=O)O)cc1
outcome [1]: inactive
outcome [2]: inactive
Potency [3]: inactive
outcome [4]: inactive
outcome [5]: inactive
Potency [6]: inactive
outcome [7]: inactive
outcome [8]: inactive

BrCCOc1ccccc1
outcome [1]: inactive
outcome [2]: inactive
Potency [3]: inactive
outcome [4]: inactive
outcome [5]: inactive
Potency [6]: inactive
outcome [7]: inactive
outcome [8]: inactive
Potency [9]: inactive

CC(C)(C)OC(=O)c1ccccc1C(=O)O
outcome [1]: inactive
outcome [2]: inactive
Potency [3]: inactive
outcome [4]: inactive
outcome [5]: inactive
Potency [6]: inactive
outcome [7]: inactive
outcome [8]: inactive
Potency [9]: inactive

CCCCCC(=O)CC
outcome [1]: inactive
outcome [2]: inactive
Potency [3]: inactive
outcome [4]: inactive
outcome [5]: inactive
Potency [6]: inactive
outcome [7]: inactive
outcome [8]: inactive
Potency [9]: inactive

Cc1cc(N)no1
outcome [1]: inactive
outcome [2]: inactive
Potency [3]: inactive
outcome [4]: inactive
outcome [5]: inactive
Potency [6]: inactive
outcome [7]: inactive
outcome [8]: inactive
Potency [9]: inactive

Cc1ccc(OC(=O)CC(C)C)cc1
outcome [1]: inactive
outcome [2]: inactive
Potency [3]: inactive
outcome [4]: inactive
outcome [5]: inactive
Potency [6]: inactive
outcome [7]: inactive
outcome [8]: inactive
Potency [9]: inactive

O=C1CC2(CCCC2)CC(=O)N1CCNCC1COc2ccccc2O1 (configuration not stated)
outcome [1]: inactive
outcome [2]: inactive
Potency [3]: inactive
outcome [4]: inactive
outcome [5]: inactive
Potency [6]: inactive
outcome [7]: inactive
outcome [8]: inactive
Potency [9]: 13.3 µM (active)

N#CC1(N)CCCCC1
outcome [1]: inactive
outcome [2]: inactive
Potency [3]: inactive
outcome [4]: inactive
outcome [5]: inactive
Potency [6]: inactive
outcome [7]: inactive
outcome [8]: inactive
Potency [9]: inactive

OCCC(F)(F)C(F)(F)C(F)(F)C(F)(F)C(F)(F)C(F)(F)F
outcome [1]: inactive
outcome [2]: inactive
Potency [3]: inactive
outcome [4]: inactive
outcome [5]: inactive
Potency [6]: inactive
outcome [7]: inactive
outcome [8]: inactive
Potency [9]: inactive

CCCC(=O)CC
outcome [1]: inactive
outcome [2]: inactive
Potency [3]: inactive
outcome [4]: inactive
outcome [5]: inactive
Potency [6]: inactive
outcome [7]: inactive
outcome [8]: inactive
Potency [9]: inactive

CC(=O)SCC(CC(=O)c1ccc(C)cc1)C(=O)O (configuration not stated)
outcome [1]: inactive
outcome [2]: inactive
Potency [3]: inactive
outcome [4]: inactive
outcome [5]: inactive
Potency [6]: inactive
outcome [7]: inactive
outcome [8]: inactive

Cc1ccc(Br)cc1
outcome [1]: inactive
outcome [2]: inactive
Potency [3]: inactive
outcome [4]: inactive
outcome [5]: inactive
Potency [6]: inactive
outcome [7]: inactive
outcome [8]: inactive
Potency [9]: inactive

O=C(O)CCC(=O)Nc1ccc(S(=O)(=O)Nc2nccs2)cc1
outcome [1]: inactive
outcome [2]: inactive
Potency [3]: inactive
outcome [4]: inactive
outcome [5]: inactive
Potency [6]: inactive
outcome [7]: inactive
outcome [8]: inactive

Cc1cc(O)c(Cl)cc1C
outcome [1]: inactive
outcome [2]: inactive
Potency [3]: inactive
outcome [4]: inactive
outcome [5]: inactive
Potency [6]: inactive
outcome [7]: inactive
outcome [8]: inactive
Potency [9]: inactive

CC(=O)Oc1ccc(C(C)=O)cc1
outcome [1]: inactive
outcome [2]: inactive
Potency [3]: inactive
outcome [4]: inactive
outcome [5]: inactive
Potency [6]: inactive
outcome [7]: inactive
outcome [8]: inactive
Potency [9]: inactive

CCN(CC)CC(=O)Oc1ccc(NC(C)=O)cc1
outcome [1]: inactive
outcome [2]: inactive
Potency [3]: inactive
outcome [4]: inactive
outcome [5]: inactive
Potency [6]: inactive
outcome [7]: inactive
outcome [8]: inactive
Potency [9]: inactive

COc1ccc(Cl)cc1C
outcome [1]: inactive
outcome [2]: inactive
Potency [3]: inactive
outcome [4]: inactive
outcome [5]: inactive
Potency [6]: inactive
outcome [7]: inactive
outcome [8]: inactive
